Laboratory results taken from PubChem BioAssay AID652068 (The Scripps Research Institute Molecular Screening Center, 2013).
Among all 4,300 compounds or so, about 4,000 (93%) were called active.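 Rule for the calls: active = inhibition above its plate's cutoff, the mean test-well inhibition plus 3 SD (cut at about 4.8% in these data); inactive = the rest.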 So high a share suggests a set chosen from earlier hits. The list is a sample of the results.

experiment: DNA CAG/GTC dye complex inhibitors – biochemical, fluorescence, TO-PRO-1 dye, d(CAG) DNA oligo, counter-screen for rCAG RNA repeat binder project (AID 652068); settings: d(CAG) DNA oligo TO-PRO-1 dye displacement, at 3 µM, hits give high values;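 note: 0% = DNA dye mix with DMSO and 100% = 100 µM mitoxantrone; hits displace the dye from DNA and so lower well fluorescence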

Row | SMILES | inhibition
1 | O=C1CC(c2ccccc2)=NN1c1ccc([N+](=O)[O-])cc1 | 14.2% (active)
2 | COc1ccccc1/C=C/C=N/n1c(-c2ccc(Cl)cc2Cl)n[nH]c1=S | 15.2% (active)
3 | CC[C@@H](C)[C@H](NC(=O)CCc1c(C)c2cc3c4c(oc3c(C)c2oc1=O)CCCC4)C(=O)O | 14.9% (active)
4 | O=C(COc1ccc([N+](=O)[O-])cc1)Nc1cccc(C(=O)Nc2ccccc2C(=O)O)c1 | 24.8% (active)
5 | COc1cccc2sc(NNC(=O)c3nc4ccccc4s3)nc12 | 42.1% (active)
6 | COc1ccc(Cl)cc1-n1c(=S)sc2c(=O)n(-c3ccc(F)cc3)c(SCC(=O)O)nc21 | 8.24% (active)
7 | CC(=O)Nc1ccc(S(=O)(=O)Nc2nc(-c3ccc(C(C)(C)C)cc3)cs2)cc1 | 30.7% (active)
8 | Cc1cc(C(=O)N/N=C/c2ccc(O)c([N+](=O)[O-])c2)c(C)n1-c1ccc(F)cc1 | 14.8% (active)
9 | CCC(C)Cn1c(O)cc2nn(-c3nc4ccccc4s3)c(=O)c-2c1C (stereo not given) | 30.4% (active)
10 | COc1ccc(-c2cc(C(=O)NC(Cc3c[nH]c4ccccc34)C(=O)O)c(C)o2)cc1OC (stereo not given) | 16.9% (active)
11 | Cc1cc(N2C(=O)C(O)=C(C(=O)c3ccc(C)o3)C2c2ccc(OCc3ccccc3)cc2)no1 (stereo not given) | 23.8% (active)
12 | CC(=N\NC(=O)c1cc(Br)ccc1O)/C(=N/O)C(=O)Nc1ccccc1 | 3.8% (inactive)
13 | Clc1ccccc1CSc1nnc(-c2ccco2)c(-c2ccco2)n1 | 30% (active)
14 | C=CCn1c(=S)[nH]c2scc(-c3ccco3)c2c1=O | 15.4% (active)
15 | Fc1cccc(Cc2c(-c3cccc(Cl)c3)nc3ccc(Br)cn23)c1 | 12.8% (active)
16 | Cc1c(CCC(=O)N[C@@H](CC(C)C)C(=O)O)c(=O)oc2c(C)c3oc4c(c3cc12)CCCC4 | 12.2% (active)
17 | CC(C)(C)C1C/C(=C/c2ccco2)C(=O)/C(=C/c2ccco2)C1 (stereo not given) | 17.1% (active)
18 | COc1ccc(-c2nc3ccc(Br)cn3c2Cc2ccc(C)cc2)cc1OC | 5.84% (active)
19 | COc1cccc(/C=N/Nc2ccc(S(=O)(=O)Nc3ccccc3C(=O)O)cc2[N+](=O)[O-])c1O | 79.1% (active)
20 | CN1CCN(S(=O)(=O)c2cccc(C(=O)Nc3sccc3C#N)c2)CC1 | 7.1% (active)
21 | Cc1ccc(C(=O)O)cc1-c1ccc(/C=C2\SC(=O)N(CC(=O)Nc3ccc4c(c3)OCO4)C2=O)o1 | 59.2% (active)
22 | CSc1ccc(C=Nn2c(-c3ccc(F)cc3)n[nH]c2=S)cc1 | 11.3% (active)
23 | COc1ccc(C(CNC(=O)c2cccc(S(=O)(=O)Nc3ccccc3Cl)c2)N2CCOCC2)cc1 (stereo not given) | 27.5% (active)
24 | O=C(NNC(=S)NC(=O)c1cn(-c2ccccc2)nc1-c1ccccc1)c1ccncc1 | 15.3% (active)
25 | Cc1nnc(SC(C(=O)Nc2cc(Cl)cc(Cl)c2)c2ccccc2)[nH]c1=O (stereo not given) | 28% (active)
26 | CCOC(=O)c1csc(NC(=O)Nc2cccc(OC)c2)n1 | 16.7% (active)
27 | Cc1cc(C)cc(OCC(=O)Nc2cc(NC(=O)COc3cc(C)cc(C)c3)cc(C(=O)O)c2)c1 | 39.1% (active)
28 | Cc1ccc(C(=O)Oc2coc(CSc3nnc(NC(=O)c4cccs4)s3)cc2=O)cc1C | 23.1% (active)

Row | SMILES | inhibition
29 | Nc1cccc(-c2cc(-c3ccccc3)nc(-c3cccc(N)c3)n2)c1 | 6.95% (active)
30 | CC(C(=O)Nc1ccc(O)c(C(=O)O)c1)N1C(=O)/C(=C/c2cccs2)SC1=S (stereo not given) | 42.3% (active)
31 | O=C(Nc1ccccc1)Nc1nnc(COc2ccccc2F)s1 | 24.9% (active)
32 | CCCCCCC(=O)Nc1nc(C)c(-c2csc(Nc3cc(Cl)ccc3OC)n2)s1 | 11.6% (active)
33 | Cc1ccc(NC(=O)Nc2nnc(-c3ccncc3)s2)cc1 | 13.7% (active)
34 | CCn1cc(C(=O)NCC2COc3ccccc3O2)c2cc(OC)c(OC)cc2c1=O (stereo not given) | 0.88% (inactive)
35 | COc1ccc(S(=O)(=O)NC(=O)C2(C)CCN2C(=O)c2ccccc2CCc2ccccc2)cc1 (stereo not given) | 6.35% (active)
36 | N#Cc1c(-c2ccccc2)nc(SCc2cccc(C(F)(F)F)c2)[nH]c1=O | 50% (active)
37 | CCOc1cc(C(=O)Nc2ccc(S(=O)(=O)Nc3cnc4ccccc4n3)cc2)cc(OCC)c1OCC | 26.9% (active)
38 | O=c1oc(-c2ccccc2NS(=O)(=O)c2ccc(Cl)cc2)nc2ccccc12 | 8.49% (active)
39 | N#Cc1c(-c2ccccc2)cc(-c2ccccc2)nc1SCC(=O)O | 13% (active)
40 | Cc1ccccc1S(=O)(=O)N1[C@@H](c2cccc(Cl)c2)C(C(=O)O)=CC[C@H]1c1ccc(Cl)cc1 | 53.5% (active)
41 | O=C(CCCN1C(=O)/C(=C\c2ccco2)SC1=S)Nc1cccc2ccccc12 | 13.7% (active)
42 | Cc1ccc(-n2ncc3c(Nc4cccc(C(=O)O)c4)ncnc32)cc1 | 4.92% (active)
43 | Cc1cc(Br)cn2c(Cc3cccc(F)c3)c(-c3cccc(Br)c3)nc12 | 2.14% (inactive)
44 | Cc1ccc([C@@H]2CC=C(C(=O)O)[C@H](c3cccc(Cl)c3)N2S(=O)(=O)c2ccc(C)cc2)cc1 | 41.1% (active)
45 | COc1cc(C(=O)Nn2c(O)c(C3=c4ccccc4=NC3=O)sc2=S)ccc1O | 8.15% (active)
46 | COC(=O)c1sc(-c2ccc(C(C)(C)C)cc2)cc1NC(=O)/C=C/C(=O)O | 41.3% (active)
47 | CCSc1nsc(NC(=O)Nc2cccc(C(C)=O)c2)n1 | 12.6% (active)
48 | COc1ccc2[nH]c3c(C)c4cc[n+](C)cc4c(C)c3c2c1 | 61.2% (active)
49 | O=C(Cc1ccccc1)Nc1ccc(C(=O)Nc2ccccc2C(=O)O)cc1 | 10.5% (active)
50 | CSc1nnc(NC(=O)c2nc(S(=O)(=O)Cc3ccc(C)cc3)ncc2Cl)s1 | 11.6% (active)
51 | COc1ccc(-c2cc(=O)oc3cc(OCC(=O)N[C@@H](Cc4c[nH]c5ccccc45)C(=O)O)ccc23)cc1 | 26.4% (active)
52 | Cc1ccc(C(C)C)c(OCCSc2nc3ccccc3n2CC(=O)O)c1 | 10.7% (active)
53 | Cc1ccc(/C=C/C(=O)Nc2ccc([N+](=O)[O-])c(NC(=O)/C=C/c3ccc(C)o3)c2)o1 | 24.9% (active)
54 | Cc1ccc(C)c(Cn2nnc3c(=O)[nH]c(C(=O)Nc4ccc(F)cc4)nc32)c1 | 11.1% (active)
55 | CCc1nnc(NS(=O)(=O)c2ccc(NC(=S)NC(=O)c3cccs3)cc2)s1 | 16.6% (active)
